According to the supplement of paper PMC6089552:
The whole screen tested about 3,200 compounds, of which about 300 (9.4%) showed activity. This excerpt belongs to a sample that is enriched for actives.

System: A673/TR/shEF
Experiment: cell viability (LOESS-normalised, relative to median of negative controls) (log2 ratio); higher = more viable cells (less compound effect), active = hit call of the paper (over 3 MAD below the median)
Settings: treatment time: 72 h
Outline: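 A673/TR/shEF Ewing sarcoma cells (1,500 per well, 384-well plates) were grown with or without doxycycline to induce EWS-FLI1 shRNA knockdown, starting 24 h before compounds. Library compounds at two or more concentrations, with DMSO controls, were added for three days. Cell viability was read by CellTiter-Glo luminescence on an Envision reader, then LOESS-corrected per plate, divided by the median of negative controls and log2-transformed. Hits were wells at least three median absolute deviations from the median of all screened wells.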

[1] = 0.25 µM, library screen: screen1, EWS-FLI1 expression: high (no doxycycline)
[2] = 0.25 µM, library screen: screen1, EWS-FLI1 expression: low (doxycycline-induced shRNA knockdown)
[3] = 2.5 µM, library screen: screen1, EWS-FLI1 expression: high (no doxycycline)
[4] = 2.5 µM, library screen: screen1, EWS-FLI1 expression: low (doxycycline-induced shRNA knockdown)
[5] = 0.25 µM, library screen: screen2, EWS-FLI1 expression: high (no doxycycline)
[6] = 0.25 µM, library screen: screen2, EWS-FLI1 expression: low (doxycycline-induced shRNA knockdown)
[7] = 2.5 µM, library screen: screen2, EWS-FLI1 expression: high (no doxycycline)
[8] = 2.5 µM, library screen: screen2, EWS-FLI1 expression: low (doxycycline-induced shRNA knockdown)

Measured: cell viability (log2)

C[C@@H]1O[C@@H](O[C@H]2CC[C@]3(C=O)[C@H]4CC[C@]5(C)[C@@H](C6=CC(=O)OC6)CC[C@]5(O)[C@@H]4CC[C@]3(O)C2)[C@H](O)[C@H](O)[C@H]1O
inactive: [1] 0.0221 | [2] 0.0427
active: [3] -3.36 | [4] -3.89

COC1C[C@H](O[C@H]2CC[C@]3(C)C4CC[C@]5(C)[C@@H](C6=CC(=O)OC6)CC[C@]5(O)C4CC[C@]3(O)C2)OC(C)[C@H]1O (stereo partly drawn)
active: [1] -0.209 | [2] -0.262 | [3] -3.79 | [4] -2.17

C=CCN1C[C@@H](C)N([C@H](c2ccc(C(=O)N(CC)CC)cc2)c2cccc(OC)c2)C[C@@H]1C
inactive: [5] 0.0848 | [6] 0.0464 | [7] 0.222 | [8] 0.00445

CC(=O)OCC1=C(C(=O)O)N2C(=O)[C@@H](NC(=O)CCCC(N)C(=O)O)C2SC1 (stereo partly drawn)
inactive: [1] 0.128 | [2] 0.143 | [3] 0.14 | [4] -0.0301

CC(Cc1ccc(OCC(=O)O)cc1)NCC(O)c1cccc(Cl)c1 (stereo not drawn)
inactive: [5] 0.122 | [6] 0.143 | [7] 0.229 | [8] 0.136

Nc1ncnc2c1ncn2C1OC2COP(O)(=S)OC2C1O (stereo not drawn)
inactive: [5] 0.0926 | [6] 0.132 | [7] 0.0861 | [8] 0.0676

CN1C2CCC1CC(OC(=O)c1cc(Cl)cc(Cl)c1)C2 (stereo not drawn)
inactive: [5] 0.173 | [6] 0.0634 | [7] 0.093 | [8] -0.00531

C#CCOC(=O)C1=CCCN(C)C1
inactive: [5] 0.0844 | [6] 0.129 | [7] 0.0951 | [8] 0.11

CN1C2CCC1CC(OC(=O)C(CO)c1ccccc1)C2 (stereo not drawn)
inactive: [5] 0.252 | [6] 0.166 | [7] 0.123 | [8] 0.223

O=c1cccc2n1C[C@@H]1CNC[C@H]2C1
inactive: [1] 0.0148 | [2] -0.00559 | [3] 0.016 | [4] 0.0651

CC1O[C@H](O[C@H]2C[C@@H](O)[C@]3(CO)C4C(O)C[C@]5(C)C(C6COC(=O)C6)CC[C@]5(O)C4CC[C@]3(O)C2)C(O)C(O)[C@H]1O (stereo partly drawn)
inactive: [5] 0.151 | [6] 0.0734 | [7] 0.15 | [8] 0.134

CN[C@@H](Cc1c[nH]c2ccccc12)C(=O)O
inactive: [1] 0.064 | [2] 0.0774 | [3] 0.156 | [4] 0.0411

C[C@@H]1O[C@@H](O[C@H]2C[C@@H](O)[C@]3(CO)[C@H]4[C@H](O)C[C@]5(C)[C@@H](C6=CC(=O)OC6)CC[C@]5(O)[C@@H]4CC[C@]3(O)C2)[C@H](O)[C@H](O)[C@H]1O
active: [1] -2.32 | [2] -1.95 | [5] -0.747 | [6] -0.523 | [3] -3.06 | [4] -3.54 | [7] -4.02 | [8] -3.81

CC(=O)Oc1ccc(C=Cc2cc(OC(C)=O)cc(OC(C)=O)c2)cc1
inactive: [1] 0.101 | [2] 0.0764 | [3] 0.00309 | [4] 0.228

CO[C@H]1C[C@H](O[C@H]2CCC3(C=O)C4CCC5(C)C(C6=CC(=O)OC6)CCC5(O)C4CC[C@]3(O)C2)O[C@H](C)[C@H]1O (stereo partly drawn)
active: [1] -0.95 | [2] -1.15 | [3] -3.9 | [4] -3.2

C/C=C/c1ccc2c(c1)OCO2
inactive: [1] 0.0443 | [2] -0.0135 | [3] 0.1 | [4] 0.0835

CC(C)[C@H]1CN[C@H](C(=O)O)[C@H]1CC(=O)O
inactive: [5] 0.0705 | [6] 0.0959 | [7] 0.0874 | [8] 0.0543

C[N+]1(C)CCc2cc3c(cc2[C@H]1[C@@H]1OC(=O)c2c1ccc1c2OCO1)OCO3
inactive: [5] 0.123 | [6] 0.0886 | [7] 0.123 | [8] 0.104

COC[C@]12CN(C=O)[C@H]3C4[C@H](OC)[C@H]1C3([C@@H](OC)C[C@H]2O)[C@@H]1C[C@@]2(O)[C@H](OC(=O)c3ccccc3)[C@@H]1[C@]4(OC(C)=O)[C@@H](O)[C@@H]2OC
inactive: [1] 0.0391 | [2] 0.0831 | [3] 0.0466 | [4] 0.114

C[C@]12C=CC(=O)C=C1CC[C@@H]1[C@@H]2CC[C@]2(C)C(=O)CC[C@@H]12
inactive: [1] 0.0143 | [2] 0.0386 | [3] -0.0049 | [4] 0.0547

CN[C@@H]1C[C@@H](c2ccc(Cl)c(Cl)c2)c2ccccc21
inactive: [5] 0.0875 | [6] 0.13 | [7] 0.173 | [8] 0.199
